A short description of test [1]: Quantitative High-Throughput drug screen in 47 multiple myeloma cell lines against the NCATS MIPE library collection: FR4_PLB cell viability assay (AID 1918924; note: nearly all actives have a fitted effect of over 35% in size; note: potency is the fitted concentration of half-maximal effect). To be noted: FR4_PLB myeloma cells viability, CellTiter-Glo ATP, 48 h; series mostly up to 45.8 µM. Summed up: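 Viability readout: CellTiter-Glo luminescence following 5 min room-temperature incubation with reagent. Prior exposure: 48 h, 37C, humidified 5% CO2, 500 cells per well.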
Background: In ATP-based viability assays light output follows the ATP content of the culture.

Test [2] can be described thus: Quantitative High-Throughput drug screen in 47 multiple myeloma cell lines against the NCATS MIPE library collection: Delta47_JCRB cell viability assay (AID 1918925; note: nearly all actives have a fitted effect of over 45% in size; note: potency is the fitted concentration of half-maximal effect). As to conditions: Delta47 myeloma viability, CellTiter-Glo ATP, 48 h; series mostly up to 45.8 µM. Summed up: (§1)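 We plated 500 myeloma cells per well, pinned in MIPE 4.0 compounds, and incubated for 48 hours at 37C. ATP was then quantified with CellTiter-Glo, with DMSO and media-only wells defining 100% and 0%.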

A short description of test [3]: Quantitative High-Throughput drug screen in 47 multiple myeloma cell lines against the NCATS MIPE library collection: EJM_DSMZ cell viability assay (AID 1918926; note: nearly all actives have a fitted effect of over 30% in size; note: potency is the fitted concentration of half-maximal effect). As to conditions: EJM myeloma cell viability, CellTiter-Glo ATP, 48 h; series mostly up to 45.8 µM. Summed up: as §1
Test [4] is described as follows: Quantitative High-Throughput drug screen in 47 multiple myeloma cell lines against the NCATS MIPE library collection: AMO1_DSMZ cell viability assay (AID 1918927; note: nearly all actives have a fitted effect of over 30% in size; note: potency is the fitted concentration of half-maximal effect). As to conditions: AMO1 myeloma cells viability, CellTiter-Glo ATP luminescence, 48 h; series mostly up to 45.8 µM. Summed up:
as §1

Test [5] in a line: Quantitative High-Throughput drug screen in 47 multiple myeloma cell lines against the NCATS MIPE library collection: ARP1_JJKsccF8 cell viability assay (AID 1918928; note: nearly all actives have a fitted effect of over 40% in size; note: potency is the fitted concentration of half-maximal effect). As to conditions: ARP1 myeloma cells viability, CellTiter-Glo ATP, 48 h; series mostly up to 45.8 µM. The procedure, abridged: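 Luminescence from CellTiter-Glo, taken after 5 min at room temperature, reports cellular ATP as viability. Cells (500 per well) had been treated 48 h at 37 °C with MIPE 4.0 compounds, scaled between DMSO and medium-only controls.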

Test [6] is described as follows: Quantitative High-Throughput drug screen in 47 multiple myeloma cell lines against the NCATS MIPE library collection: ARD_JJKsccE7 cell viability assay (AID 1918929; note: potency is the fitted concentration of half-maximal effect). To be noted: ARD myeloma cell line viability, CellTiter-Glo, 48 h; series mostly up to 45.8 µM. Summed up: as §1
For test [7], the target named is Luciferin 4-monooxygenase (Photinus pyralis) (UniProt P08659). In words: Primary firefly luciferase (FLuc) qHTS assay for identification of artifact compounds. (AID 1845220). Note: nearly all actives have a fitted effect of over 60% in size. To be noted: purified firefly luciferase, luminescence, 5 min; series mostly up to 54.1 µM. Summed up:
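qHTS, 15 min compound preincubation with substrate (10 uM luciferin, 10 uM ATP) at RT, then 10 nM FLuc; 5 min; luminescence; % inhibition vs no-enzyme/DMSO controls, 4-parameter Hill fit.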
(Quantitative high-throughput screening tests each substance at several concentrations.)

Test [8] concerns Nanoluciferase (engineered Oplophorus gracilirostris luciferase). In words: Primary Nanoluciferase (NLuc) qHTS assay for identification of artifact compounds. (AID 1845222). As to conditions: NLuc-conditioned medium, Nano-Glo luminescence, 5 min; series mostly up to 54.1 µM. The procedure, abridged:
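Luminescence read-out of secreted NLuc in S16 cell conditioned medium (1:55); compounds tested with 15 min RT preincubation, then Nano-Glo substrate 1:100, 5 min. % inhibition vs no-enzyme and DMSO controls, 4-parameter Hill fit.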

The nature of test [9]: Primary redox qHTS assay for identification of artifact compounds. (AID 1845223). To be noted: Amplex Red/HRP redox cycling with DTT, fluorescence; series mostly up to 53.8 µM. The procedure, abridged:
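Amplex Red (25 uM) and HRP (250 mU/mL) in HBSS, with compounds for 15 min, then 250 uM DTT for 30 min, room temperature, dark. Fluorescence 525/598 nm read; normalized to DMSO and 10 uM DA3003; Hill fit.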

Molecules are shown by their SMILES. Inconclusive results are not listed. The source made the active and inactive calls. Calls come from the whole dose curve; as a rule, active = well fitted curve in the direction sought with a large enough effect; inconclusive = small, poorly fitted or top-dose-only effect, or another doubt; inactive = no such curve, though single readings can be large; an effect the other way counts as inactive or inconclusive.

On to `O=C1NCCc2[nH]c(-c3ccncc3)cc21`, for which the Potency in test [1] is 1870 nM (active); in [2], 2960 nM (active); in test [3] it was 1870 nM (active); in test [4], 1660 nM (active); in [5], 5900 nM (active); in test [6], 4180 nM (active).

`CC(=O)N[C@H]1[C@@H]([C@H](O)[C@H](O)CO)OC(C(=O)O)=C[C@@H]1N=C(N)N`: the Potency result in [1], in [2], in [3], in test [4] and in test [5] was “inactive” throughout.

In the case of `CC(C)(C)c1nc2c3cc[nH]c(=O)c3c3cc(F)ccc3c2[nH]1`, the Potency in test [1] was 833 nM (active); in [2] it was 3320 nM (active); in [3], 2960 nM (active).

`CCNC(=O)c1cc2c(-c3cc(OCCN4CCCC4)c(Cl)cc3Cl)nc(N)nc2s1`: the Potency in test [1] was 1480 nM (active); in [2], 1050 nM (active); in test [3] it was 2090 nM (active); in [4], 935 nM (active); in test [5], 1660 nM (active); in test [6], 526 nM (active).

`COc1ccc2c(c1OC)C(=O)OC2[C@H]1c2c(cc3c(c2OC)OCO3)CCN1C` (stereo partly specified): the Potency was 52.6 nM (active) in [1]; 187 nM (active) in test [2]; 2090 nM (active) in test [3]; 74.3 nM (active) in [4]; 52.6 nM (active) in test [5]; 74.3 nM (active) in [6].

On to `OCCN1C[C@H](O)[C@@H](O)[C@H](O)[C@@H]1CO`, for which the Potency entry in test [1], in [2], in test [3], in test [4], in test [5] and in [6] was “inactive” throughout.

As to `COc1cc([C@@H]2c3cc4c(cc3[C@@H](O[C@@H]3O[C@@H]5CO[C@@H](c6cccs6)O[C@@H]5[C@H](O)[C@@H]3O)[C@H]3COC(=O)[C@H]23)OCO4)cc(OC)c1O`, the Potency was 16600 nM (active) in test [1]; 935 nM (active) in test [2]; 2350 nM (active) in test [3]; 590 nM (active) in test [4]; 209 nM (active) in test [5].

For the compound `CCN(CC)Cc1ccc2cc(COC(=O)Nc3ccc(C(=O)NO)cc3)ccc2c1`, the Potency result in test [7] and in test [9] was “inactive” in each case. Moreover, the compound was classed as inactive in [8]. Further, the Potency in test [1] was 372 nM (active); in [3], 1050 nM (active); in test [4] it was 743 nM (active); in test [5], 590 nM (active); in [6], 662 nM (active).

Turning to `C#C[C@]1(O)CC[C@@H]2[C@@H]3CCc4cc(O)ccc4[C@H]3CC[C@@]21C`, the Potency was 16600 nM (active) in [1]; 7430 nM (active) in test [2]; 6620 nM (active) in test [3]; 16600 nM (active) in [4]; 23500 nM (active) in test [5]; 18700 nM (active) in [6].

`CC[C@H]1OC(=O)[C@H](C)[C@@H](O[C@H]2C[C@@](C)(OC)[C@@H](O)[C@H](C)O2)[C@H](C)[C@@H](O[C@@H]2O[C@H](C)C[C@H](N(C)C)[C@@H]2O)[C@](C)(OC)C[C@@H](C)C(=O)[C@H](C)[C@@H](O)[C@]1(C)O`: the Potency result in [1], in [2], in [3], in [4] and in test [5] was “inactive” each time.

With `c1ccc2c(Oc3nc(Nc4ccc(N5CCOCC5)cc4)c4ncn(C5CCCCC5)c4n3)cccc2c1`, the Potency result in test [7], in test [9] and in test [1] was “inactive” in each case. Besides, the call in test [8] was inactive. Further, the Potency in test [4] was 9350 nM (active).

On to `CCOC(=O)C1=C(C)NC(=S)NC1c1cccc(O)c1` (stereo unspecified), for which the Potency in test [1] is 18.7 nM (active); in test [2], 16.6 nM (active); in test [3] it was 46.9 nM (active); in [4], 662 nM (active); in test [5] it was 105 nM (active); in test [6], 833 nM (active).

For the compound `CN1CCc2c(c3ccccc3n2Cc2ccc(C(=O)NO)cc2)C1`, the Potency result in test [7] and in [9] was “inactive” each time. In addition, the result in test [8] was inactive. Further, the Potency in test [1], in test [2], in test [3] and in [5] was 18700 nM (active) in each case.

`Oc1cc2c(cc1O)C1c3ccc(O)c(O)c3OCC1(O)C2` (stereo unspecified): the Potency entry in test [1], in test [2], in test [3], in test [4], in test [5] and in test [6] was “inactive” throughout.

For `CC(=O)OC[C@@H]1O[C@@H](n2ccc(=O)[nH]c2=O)[C@H](OC(C)=O)[C@H]1OC(C)=O`, the Potency result in test [1], in test [2], in test [3], in test [4], in [5] and in test [6] was “inactive” in each case.

With `NC(=NCCCCCCN=C(N)N=C(N)Nc1ccc(Cl)cc1)N=C(N)Nc1ccc(Cl)cc1`, the Potency was 16600 nM (active) in test [1]; 2640 nM (active) in test [2]; 2640 nM (active) in [3]; 23500 nM (active) in test [4]; 8330 nM (active) in test [5].

Turning to `C[C@H](O)[C@@H]1C(=O)N2C(C(=O)O)=C(S[C@@H]3CN[C@H](CNS(N)(=O)=O)C3)[C@@H](C)[C@@H]12`, the Potency entry in [7], in test [1], in test [2], in test [3], in test [5] and in [6] was “inactive” throughout. For the same compound, the outcome in test [8] was inactive.

As to `CC(C)(C)[N+]([O-])=Cc1ccc(S(=O)(=O)O)cc1S(=O)(=O)O`, the Potency entry in test [1], in [2], in [3], in test [4] and in [5] was “inactive” each time.

In the case of `O=C(C[C@@H]1CC=CCCC(=O)O[C@H](c2ccccc2)CNC1=O)NCc1ccc(Cl)cc1`, the Potency in test [1] was 16600 nM (active); in test [2], 10500 nM (active); in test [3], 1.2 nM (active).

Turning to `Cc1cc(O)c2c(c1)C(=O)c1cccc(O)c1C2=O`, the Potency entry in test [1], in test [2], in test [3], in test [4] and in [6] was “inactive” throughout.

`O=C(O)C=Cc1ccc(Cn2ccnc2)cc1`: the Potency result in [1], in test [2], in [3] and in test [6] was “inactive” throughout. Besides, the Potency in [4] is 372 nM (active).

The record behind these values is PubChem BioAssay (NCATS).
